Inconclusive results are not listed. The source made the active and inactive calls. Unless noted, the call rests on the fitted dose curve; in most records, active means well fitted curve in the direction sought with a large enough effect in the repeat runs; inconclusive means weak or mixed curves; inactive means no such curve, though single readings can be large; an effect the other way counts as inactive or inconclusive.
Experiments:
[1] = qHTS assay to identify small molecule antagonists of the estrogen related receptor (ERR) signaling pathway from Tox21 library - cell viability counter screen (AID 1224834); further: nearly all actives have a fitted effect of over 30% in size; further: potency means the concentration at half of the fitted maximal effect
Method in brief: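 Multiplexed viability counter screen in ERR cells: 17.5 h compound exposure at 37 C, CellTiter-Fluor added, 30 min at 37 C/5% CO2, fluorescence read.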

[2] = biological target: Luciferin 4-monooxygenase (Photinus pyralis) (UniProt P08659); test: qHTS assay to identify small molecule inhibitors of firefly luciferase (AID 1224835); further: nearly all actives have a fitted effect of over 25% in size; further: potency means the concentration at half of the fitted maximal effect
Sequence of Luciferin 4-monooxygenase (Photinus pyralis) (P08659 whole entry, looked up): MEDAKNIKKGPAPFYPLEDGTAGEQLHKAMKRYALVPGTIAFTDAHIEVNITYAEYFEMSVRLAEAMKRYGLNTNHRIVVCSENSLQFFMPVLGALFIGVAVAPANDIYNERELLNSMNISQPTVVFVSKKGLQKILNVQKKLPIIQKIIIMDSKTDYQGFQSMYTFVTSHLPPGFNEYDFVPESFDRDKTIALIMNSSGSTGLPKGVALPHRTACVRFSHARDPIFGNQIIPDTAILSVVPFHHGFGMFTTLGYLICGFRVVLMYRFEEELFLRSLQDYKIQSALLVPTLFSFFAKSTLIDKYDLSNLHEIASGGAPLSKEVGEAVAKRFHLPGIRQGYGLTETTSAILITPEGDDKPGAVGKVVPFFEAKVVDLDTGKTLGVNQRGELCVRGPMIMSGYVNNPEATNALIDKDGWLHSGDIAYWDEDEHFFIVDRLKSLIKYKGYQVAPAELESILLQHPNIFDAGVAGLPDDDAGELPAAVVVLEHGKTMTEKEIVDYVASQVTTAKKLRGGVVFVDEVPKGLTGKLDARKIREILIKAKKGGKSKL
Method in brief: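 Biochemical qHTS: compounds run as interplate titrations against purified firefly enzyme, with D-luciferin and ATP each at its KM concentration. Light output recorded by CCD imaging.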

[3] = qHTS assay to identify small molecule agonists of the constitutive androstane receptor (CAR) signaling pathway - cell viability counter screen (AID 1224836); further: nearly all actives have a fitted effect of over 45% in size; further: potency means the concentration at half of the fitted maximal effect
Method in brief: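 Multiplexed viability check: HepG2-CYP2B6-hCAR cells, 15-point compound dosing, 0.75 uM PK11195 final, 23 h at 37 C, CellTiter-Fluor fluorescence.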

[4] = qHTS assay to identify small molecule antagonists of the constitutive androstane receptor (CAR) signaling pathway - cell viability counter screen (AID 1224837); further: nearly all actives have a fitted effect of over 45% in size; further: potency means the concentration at half of the fitted maximal effect
Method in brief: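 Read-out: CellTiter-Fluor fluorescence after 23 hr at 37 C/5% CO2. Cells: HepG2 double-stable for hCAR and CYP2B6-2.2kb. Compounds tested at 15 concentrations in the presence of CITCO, final concentration 50 nM.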

[5] = qHTS assay to identify small molecule antagonists of the estrogen related receptor signaling pathway with the pleiotropic PPARgamma coactivator (PGC) from Tox21 10K library - cell viability counter screen (AID 1224840; active means well fitted cell-killing curve with a large enough effect in the repeat runs, not every such curve was filed as active; further: nearly all actives have a fitted effect of over 40% in size; further: potency means the concentration at half of the fitted maximal effect)
Method in brief: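 Fluorescence read-out of CellTiter-Fluor viability reagent, added after cells had been exposed to compound in DMSO for 17.5 h at 37 C; 30 min development at 37 C/5% CO2. Cells: PGC/ERR line, 2,000/well.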

[6] = qHTS assay to identify small molecule antagonists of the estrogen related receptor signaling pathway with the pleiotropic PPARgamma coactivator (PGC) from Tox21 10K library (AID 1224841; call rule not given here; further: actives are mostly falling curves and most rising ones were filed inactive; nearly all actives have a fitted effect of over 50% in size; further: potency means the concentration at half of the fitted maximal effect)
Method in brief: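 Luminescence read-out (One-Glo luciferase reagent, 30 min at room temperature) from PGC/ERR cells exposed to DMSO-dissolved test compounds for 18 h at 37 C; cells, 2,000 per well, had been preincubated 6 h before compound transfer.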

[7] = qHTS assay to identify small molecule agonists of the estrogen related receptor signaling pathway with the pleiotropic PPARgamma coactivator (PGC) from Tox21 10K library (AID 1224842); further: nearly all actives have a fitted effect of over 15% in size
Method in brief: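 PGC/ERR reporter cell line, 2,000 cells per well, incubated 6 h at 37 C before 23 nL compound in DMSO was added. After 18 h at 37 C, One-Glo luminescence read following 30 min at room temperature.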

[8] = biological target: Nuclear receptor subfamily 1 group I member 3 (Homo sapiens) (UniProt Q14994); test: qHTS assay to identify small molecule antagonists of the constitutive androstane receptor (CAR) signaling pathway (AID 1224838);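 further: HepG2 cells stably expressing hCAR with CYP2B6 luciferase reporter stimulated by CITCO; nearly all actives have a fitted effect of over 40% in size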; further: potency means the concentration at half of the fitted maximal effect
Sequence of Nuclear receptor subfamily 1 group I member 3 (Homo sapiens) (Q14994 whole entry, looked up): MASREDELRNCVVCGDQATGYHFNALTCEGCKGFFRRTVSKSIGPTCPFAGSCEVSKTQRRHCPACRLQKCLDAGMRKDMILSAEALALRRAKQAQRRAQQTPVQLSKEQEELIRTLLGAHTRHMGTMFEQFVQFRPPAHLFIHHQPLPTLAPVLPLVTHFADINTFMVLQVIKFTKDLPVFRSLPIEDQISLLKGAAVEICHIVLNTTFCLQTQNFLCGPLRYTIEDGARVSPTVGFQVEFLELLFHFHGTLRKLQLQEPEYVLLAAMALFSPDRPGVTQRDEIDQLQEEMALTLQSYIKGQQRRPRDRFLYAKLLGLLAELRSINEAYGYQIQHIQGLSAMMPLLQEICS
Method in brief: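 Read-out: ONE-Glo luciferase luminescence after 30 min at room temperature. HepG2-CYP2B6-hCAR double-stable cells, compounds in 15-point titration plus 50 nM CITCO final, 24 h at 37 C/5% CO2.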

[9] = biological target: Nuclear receptor subfamily 1 group I member 3 (Homo sapiens) (UniProt Q14994); test: qHTS assay to identify small molecule agonists of the constitutive androstane receptor (CAR) signaling pathway (AID 1224839); further: nearly all actives have a fitted effect of over 15% in size; further: potency means the concentration at half of the fitted maximal effect
Method in brief: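 Using human hepatoma HepG2 cells engineered with hCAR and a CYP2B6-2.2kb reporter, 15-concentration compound series were incubated 24 h alongside PK11195 at 0.75 uM final, with luminescence quantified afterwards.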

Measured: Potency

CCC1(CO)COCOC1
not listed: [8] | [9]
inactive: all other assays above

CC(C)=CCC/C(C)=C/CC/C(C)=C/C(=O)OCC(=O)[C@@]1(O)CC[C@H]2[C@@H]3CCC4=CC(=O)C=C[C@]4(C)[C@H]3[C@@H](O)C[C@@]21C
active: [1] 29.8 µM
not listed: [6] | [9]
inactive: all other assays above

C[C@]1(Cn2ccnn2)[C@H](C(=O)O)N2C(=O)C[C@H]2S1(=O)=O
inactive: [1] | [2] | [3] | [4] | [5]

Nc1nnc(-c2ccc([N+](=O)[O-])o2)o1
active: [1] 48.6 µM | [3] 30.6 µM | [4] 48.6 µM
inactive: [2] | [9]

O=C1c2ccccc2C(=O)C1c1nc2ccccc2c(Br)c1O
active: [2] 17.8 µM
inactive: [1] | [3] | [4] | [5]

CC1CC(OC(=O)C(O)c2ccccc2)CC(C)(C)N1C (centres undefined)
not listed: [8] | [9]
inactive: all other assays above

O=[N+]([O-])c1cc(C2CCCCC2)c(O)c([N+](=O)[O-])c1
inactive: [9] | [7]
active: [1] 12.2 µM | [2] 39.8 µM | [3] 12.2 µM | [4] 15.3 µM | [5] 12.2 µM | [6] 4.84 µM

CCC(C)COC(C)=O (centres undefined)
not listed: [6] | [8] | [9]
inactive: all other assays above

C=C1CCC2CC1C2(C)C (centres undefined)
inactive: [1] | [2] | [3] | [4] | [5]

C(=C\c1ccccc1)/c1ccccc1
active: [2] 7.9 µM
not listed: [7] | [9]
inactive: all other assays above

CCC(OCCCOC)OC(C)=O (centres undefined)
inactive: [1] | [2] | [3] | [4] | [5]

C=Cc1ccc(S(=O)(=O)O)cc1
active: [2] 20 µM
not listed: [8] | [9]
inactive: all other assays above

O=C(/C=C/c1ccccc1)OCCc1ccccc1
active: [2] 4.48 µM
inactive: [1] | [3] | [4] | [8] | [5]

Oc1cccc(Nc2ccccc2)c1
inactive: [1] | [3] | [4] | [8] | [5]
active: [2] 37.1 µM

C=C1C[C@@]23CC[C@H]4[C@@](C)(CCC[C@@]4(C)C(=O)O[C@@H]4O[C@H](CO)[C@@H](O)[C@H](O)[C@H]4O)[C@@H]2CC[C@]1(O[C@@H]1O[C@H](CO)[C@@H](O)[C@H](O[C@@H]2O[C@H](CO)[C@@H](O)[C@H](O)[C@H]2O)[C@H]1O[C@@H]1O[C@H](CO)[C@@H](O)[C@H](O)[C@H]1O)C3
not listed: [6]
inactive: all other assays above

Cc1cc(O)ccc1O
active: [1] 61.8 µM | [5] 61.8 µM
not listed: [9]
inactive: all other assays above

COC(=O)CS
inactive: [1] | [2] | [3] | [4] | [5]

C[C@@H]1CN(CCCn2c3ccccc3c3ccccc32)C[C@H](C)N1
inactive: [2] | [7]
active: [1] 29.8 µM | [3] 29.8 µM | [4] 26.6 µM | [9] 2.11 µM | [5] 26.6 µM

CCCCCCCCCCCCCCN(CCO)CCO
inactive: [2] | [9] | [7]
active: [1] 61.1 µM | [3] 61.1 µM | [4] 61.1 µM | [8] 48.6 µM | [5] 54.5 µM

CCCCCCCCOc1ccc(C(=O)O)cc1
active: [2] 31.4 µM
inactive: [1] | [3] | [4] | [8] | [5]

C=C(C)CCCC(C)CCO (centres undefined)
inactive: [1] | [2] | [3] | [4] | [5]

O=C1Cc2cc(Cl)ccc2N1
not listed: [9]
inactive: all other assays above

CC(=O)c1ccc([N+](=O)[O-])cc1
not listed: [8] | [9]
inactive: all other assays above

O=C1NC(=O)c2cc([N+](=O)[O-])ccc21
inactive: [1] | [2] | [3] | [4] | [5]

CC[N+](CC)(CCNC(=O)C(=O)NCC[N+](CC)(CC)Cc1ccccc1Cl)Cc1ccccc1Cl
not listed: [8] | [9]
inactive: all other assays above

Cc1cc(O)c(C)c(C)c1O
not listed: [6] | [8]
inactive: all other assays above

c1ccc2sc(SN(C3CCCCC3)C3CCCCC3)nc2c1
not listed: [6] | [7] | [9]
inactive: all other assays above

CCCCOc1ccc(OCCCN2CCOCC2)cc1
not listed: [6] | [7] | [9]
inactive: all other assays above

O=C(O)CCC(=O)C(=O)O
inactive: [1] | [2] | [3] | [4] | [5]

CCC1CO1 (centres undefined)
inactive: [1] | [2] | [3] | [4] | [5]

CCCCCCCC/C=C\CCCCCCCCO
not listed: [6] | [8] | [9]
inactive: all other assays above

CC(=O)OCCN(CCOC(C)=O)c1ccc(N=Nc2ccc([N+](=O)[O-])cc2C#N)cc1
inactive: [3] | [4] | [8] | [7]
active: [1] 48.6 µM | [2] 35.6 µM | [5] 48.6 µM

CCOC(=O)/C=C/C(=O)OCC
not listed: [8] | [9]
inactive: all other assays above

OC(CCN1CCCC1)(c1ccccc1)C1CCCCC1 (centres undefined)
inactive: [1] | [2] | [3] | [4] | [5]

O=c1[nH]c2ccc(Cl)cc2o1
not listed: [6] | [8] | [9]
inactive: all other assays above

Oc1c(I)cc(I)c2cccnc12
active: [1] 29.8 µM
inactive: [2] | [3] | [4] | [8] | [5]

O=C(/C=C/c1ccc(O)c(O)c1)O[C@@H]1C[C@@](OC(=O)/C=C/c2ccc(O)c(O)c2)(C(=O)O)C[C@@H](O)[C@@H]1O
inactive: [1] | [2] | [3] | [4] | [5]

CC(C)(C)CC(=O)OCC(=O)[C@@]1(O)CC[C@H]2[C@@H]3CCC4=CC(=O)C=C[C@]4(C)[C@H]3[C@@H](O)C[C@@]21C
active: [1] 26.6 µM
not listed: [6]
inactive: all other assays above
